40 compounds from ChEMBL document CHEMBL1157539, “Thousands of chemical starting points for antimalarial lead identification” (Nature, 2010) can be followed below.

The experiment concerns Plasmodium falciparum. The experiment in a line: GSK_TCMDC: Inhibition of Plasmodium falciparum 3D7 in whole red blood cells, using parasite LDH activity as an index of growth. Test compounds present at 2uM. It counts as functional.
Consider `Cl.N=C(NC1CC1)c1ccc2[nH]c(CCCCCc3nc4cc(C(=N)NC5CC5)ccc4[nH]3)nc2c1`, for which the Inhibition (commonly the drop in the measured response relative to a control, in per cent) was 89%.
In turn, `N#Cc1ccc(-c2ccc(C(=O)NCCCCN3CCC(n4cnc5ccccc54)CC3)cc2)cc1` displayed an Inhibition of 94%.
On to `O=C(N[C@H]1CCN(Cc2ccc(OCCCN3CCCCC3)cc2)C1)c1ccc(Oc2ccccc2)cc1`, for which the Inhibition came to 96%.
Next, `COc1ccc(-c2cn3c(C(=O)Nc4ccccc4Cl)c(-c4ccccc4)c4c3n2CCCC4)cc1`: 100%; `CN(CCCCN)Cc1ccc(-c2ccc(Cl)cc2)cc1`: 97%.
For the compound `COc1ccc2nccc([C@@H](O)CN3CCC(NCc4ccc5c(c4)NC(=O)CO5)CC3)c2c1.Cl`, the Inhibition came out at 99%.
Take `CN(C)CCN(C)Cc1nc(-c2ccc3c(Nc4ccc(Oc5ccccc5)cc4)ccnc3c2)cs1`: the Inhibition is 100%.
Next, `CC(=O)Nc1cc(C(=O)Nc2cccc(-c3cccc(-c4nc5cc(C(F)(F)F)ccc5[nH]4)c3)c2)ccc1C`: 97%; `Br.CCOc1ccc(OCCCON2C(=N)N=C(N)NC2(C)C)cc1`: 97%.
Consider `CCCNC(=O)Nc1cc2cc(-c3ccc(CN4CCCC4)cc3)ccc2n2c(C)nnc12`, for which the Inhibition worked out at 93%.
The result for `CN(C)CCN(C)Cc1ccc(-c2ccc(NC(=O)c3ccc(Cl)cc3)cc2)cc1.O=C(O)C(F)(F)F` reads 91%; that for `COc1ccc2[nH]ccc(=NN=Cc3ccc(Cl)cc3)c2c1`, 100%; that for `c1ccc(Oc2ccc(Nc3ccnc4cc(-c5ccc(CNCCN6CCOCC6)o5)ccc34)cc2)cc1`, 99%.
As for `O=C1C[C@@H]([S+]([O-])Cc2nccs2)N1CCOCCCCCCc1ccc(Cl)cc1` (stereo not given in full), the Inhibition is recorded as 91%.
Take `CN(C)CCOc1cc(NC(=O)Nc2cccc3c(-c4ccncc4)cccc23)ccc1I.Cl`: the Inhibition is reported as 100%.
The result for `Cc1ccc(C2=NNC3(S2)C(=O)Nc2ccc(C)cc23)cc1` (stereo not given) reads 95%; that for `CC(C)n1ncc2c(C(=O)N3CCCCCC3)cc(-c3ccccc3)nc21`, 97%; that for `Cl.O=C(NCCCCN1CCC(c2ccc3ccccc3c2O)CC1)c1ccc(-c2ccc(Cl)cc2)cc1`, 100%.
On to `Cc1ccc(N2CCN(C(=O)c3cccc(-c4cncc5nc(-c6ccco6)n(C)c45)c3)CC2)nc1`, for which the Inhibition came out at 94%.
`CCOc1ccc(Cc2c(C)nc3nc(N)nc(N)c3c2C)cc1.Cl` returned an Inhibition of 91%.
In turn, `COc1cc(-n2cnc3cc(-c4ccc(Cl)cc4)sc3c2=O)ccc1OCCN1CCC(c2cccc(NC(C)=O)c2)CC1.O=C(O)/C=C\C(=O)O` gave an Inhibition of 99%.
The compound `Cl.Oc1ccc2c(CNCCc3ccccc3)c(O)ccc2c1CNCCc1ccccc1` had an Inhibition of 99%.
Regarding `CC(C)C[C@@H](/C=N/NC(N)=O)NC(=O)[C@H](CC(C)C)NC(=O)[C@H](CC(C)C)NC(=O)OCc1ccccc1`, the Inhibition was found to be 100%.
`CN(C)CCCN1CCN(C(=O)c2cccc(-c3noc(C(F)(F)F)n3)c2)CC1` returned an Inhibition of 92%.
Compound `COc1ccc(Nc2nccc(N3CCC(NC(=O)Nc4cccc(C(C)=O)c4)C3)n2)cc1` (stereo not given) displayed an Inhibition of 98%.
For `Oc1ccccc1-c1nc2cccnc2n1CCc1cccc(C(F)(F)F)c1`, the Inhibition worked out at 93%.
Consider `Br.CCc1ccccc1OCCCON1C(=N)N=C(N)NC1(C)C`, for which the Inhibition is listed as 95%.
`Cl.O=S(=O)(Nc1ccc2nccc(N3CCNCC3)c2c1)c1ccc2oc3ccccc3c2c1` came in with an Inhibition of 100%.
For `Cc1cc(NCCC(=O)NCCOc2ccccc2)nc(NCCOc2ccccc2)n1.O=C(O)C(F)(F)F`, the Inhibition worked out at 92%.
The result for `Cc1c(S(=O)(=O)Nc2ccc3ccn(CCN(C)C)c3c2)sc2ccc(Cl)cc12.Cl` reads 98%.
With `Cc1cc(C(=O)CN2C(=O)NC3(CCOc4ccccc43)C2=O)c(C)n1Cc1ccco1` (stereo not given), the Inhibition worked out at 93%.
On to `COc1cc(Cc2cnc(N)nc2N)cc(OC)c1OCCNC(=O)[C@@H](N)CCC(=O)O.Cl`, for which the Inhibition was 96%.
The result for `Cc1ccc(CNC(=O)[C@H](CCCN)Nc2cc(C)nc(Nc3ccccc3)n2)cc1.O=C(O)C(F)(F)F` reads 90%.
Take `CC[C@H]1CN2CCc3c([nH]c4ccccc34)[C@@H]2C[C@@H]1CC1c2cc(OC)c(OC)cc2CCN1C.Cl` (stereo not given in full): the Inhibition stood at 85%.
Next, `OC(CNc1ccnc(Nc2cccc(Cl)c2)n1)c1cccc(F)c1` (stereo not given): 90%; `Oc1ccc(CCNCc2ccc(OCc3ccccc3)c(OCc3ccccc3)c2)cc1`: 88%; `CC(C)n1nc(C(=O)N2CCN(c3ccccc3)CC2)c2ccccc2c1=O`: 96%.
Consider `CCn1c(Sc2ccc(C#N)c([N+](=O)[O-])c2)nnc1-c1ccc(OC)cc1`, for which the Inhibition was determined as 98%.
Regarding `CS(=O)(=O)c1cccc2sc(N3CCN(C(=O)c4ccc([N+](=O)[O-])o4)CC3)nc12`, the Inhibition was found to be 84%.
On to `O=C(Nc1ccc(Cl)c(Cl)c1)Nc1ccc2nccc(N3CCN(Cc4ccccc4)CC3)c2c1`, for which the Inhibition is reported as 100%.
